Experimental data: PubChem BioAssay AID1465 (SRMLSC, 2008)
The campaign covered roughly 220,000 compounds. About 160 (0.073%) were called active. Only a sample is shown. Results with a measured potency or affinity are listed apart. A number with no mark means an inactive call.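 The calls were made as follows: active = fold induction of absorbance versus untreated yeast above a set limit, then at least 30% activation at any dose in follow-up; inconclusive = repeats straddling the limit, or above it without dose testing; inactive = fold induction below the set limit.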

Test: enhancers of respiration in Yfh1-depleted yeast, dose response, Friedreich's ataxia, plus single-dose screen (AID 1465)
Settings: S. cerevisiae Yfh1-off respiration, WST-1 reduction, 72 h; at 50 µM; hits give high values

Compound	fold induction
CCOC(=O)C1=C(Cc2ccc(Cl)cc2)C(=O)c2ccccc2C1=O	1.27
CCOC(=O)C1=C(Cc2ccc(C)cc2)C(=O)c2ccccc2C1=O	1.29
CCNS(=O)(=O)c1ccc(NC(=O)Nc2ccccc2OC)cc1	1.1
Cc1nc2c(C)cccn2c1/C(O)=C1\C(=O)C(=O)N(CCN(C)C)C1c1ccncc1 (stereo not drawn)	1.11
Oc1ccc(CN2CCN(Cc3ccccc3)CC2)c2cccnc12	1.36
COc1ccccc1N1CCN(Cc2cc(Br)c(O)c3ncccc23)CC1	0.74
Oc1ccc(CN2CCCCC2)c2cccnc12	0.69
Oc1ccc(CN2CCN(c3ccccc3)CC2)c2cccnc12	0.91
CCOc1ccc(C(=O)NCC(=O)OCc2c(F)cccc2Cl)cc1	1.18
CCNC(=S)N(Cc1ccc(OC)cc1)C1CC(=O)N(c2ccc(OCC)cc2)C1=O (stereo not drawn)	0.92
NC(=S)Nc1ccccc1Br	1
Cc1ccc(/C=N/NC(=O)CN2CCN(Cc3ccccc3Cl)CC2)o1	0.97
CCOC(=O)/C(C#N)=N/Nc1c(C)n(C)n(-c2ccccc2)c1=O	1
Cc1c(NC=C(C#N)C#N)c(=O)n(-c2ccccc2)n1C	0.95
Cc1c(N/C=C/C(=O)c2ccc(Cl)cc2)c(=O)n(-c2ccccc2)n1C	1
N#C/C(=N\Nc1ccc(Cl)cc1)C(=O)c1ccccc1	0.82
COC(=O)C(=NNc1c(C)n(C)n(-c2ccccc2)c1=O)C(=O)OC	1
Cc1c(NN=C(C#N)C#N)c(=O)n(-c2ccccc2)n1C	0.98
O=C(c1cc2c(s1)CCCC2)N1CCN(S(=O)(=O)c2ccccc2C(F)(F)F)CC1	0.91
CCC(C)/C(C)=N/NC(=O)c1cn(-c2ccccc2)nc1-c1ccccc1 (stereo not drawn)	0.83
O=C(O)CC(NC(=O)Cc1ccc([N+](=O)[O-])cc1)c1ccc2c(c1)OCO2 (stereo not drawn)	1
Cc1ccc(-c2cc3nc(-c4ccccc4)cc(N4CCC5(CC4)OCCO5)n3n2)cc1	0.98
O=C(Nc1ccon1)c1cccc(C(F)(F)F)c1	0.98
COc1c(O)cc2c(c1O)C(=O)CC(c1ccccc1)O2 (stereo not drawn)	0.86
C[C@@H]1Cc2c(O)c(O)cc(O)c2C(=O)O1	1.07

Compound	fold induction
Cc1cc2cc(C(c3nnnn3Cc3ccco3)N3CCCCC3)c(=O)[nH]c2cc1C (stereo not drawn)	0.99
COc1ccc(OC)c(N2C(=O)CC(Cc3ccc(C)cc3)C2=O)c1 (stereo not drawn)	0.84
N#C/C(C(=O)N1CCCCC1)=C1\Nc2ccccc2S1	0.81
COC1=C(c2ccccc2)C(=O)c2ccccc2C1=O	1.01
CC(=O)C1=C(c2ccc(Br)cc2)C(=O)c2ccccc2C1=O	0.86
COc1ccc(C/C(O)=C(\C#N)c2nc3ccccc3[nH]2)cc1OC	1.12
O=C(CC1(O)C(=O)Nc2ccccc21)c1ccc(-n2cnnn2)cc1 (stereo not drawn)	1.11
CC1CCCC(NC(=O)c2ccc3c(=O)n(CC4CCCO4)c(=O)[nH]c3c2)C1C (stereo not drawn)	1.02
CCC(=O)/C=C1/Sc2ccccc2N1CC	0.79
CCOC(=O)/C(=C/C=C1\Sc2ccccc2N1CC)C(C)=O	0.99
COC(=O)c1ccccc1NC(=O)Cn1ccnc1	1.02
CC(C)CC(=O)NC(c1cccs1)c1ccc2cccnc2c1O (stereo not drawn)	0.99
CC(=O)NC(c1ccco1)c1ccc2cccnc2c1O (stereo not drawn)	0.91
O=[N+]([O-])c1ccc(O)c2ncccc12	1.17
CCC(=O)NC(c1cccs1)c1ccc2cccnc2c1O (stereo not drawn)	0.88
CCCC(=O)NC(c1ccco1)c1cc(Cl)c2cccnc2c1O (stereo not drawn)	0.7
CCCC(=O)NC(c1ccco1)c1c(O)ccc2ccccc12 (stereo not drawn)	0.99
O=C1CNC(=O)N1CC(=O)N1CCCc2ccccc21	1.04
COc1ccc(C)cc1S(=O)(=O)Nc1cc(Cl)ccc1Cl	0.94
OC(COc1ccc2ccccc2c1)CN1CCN(c2ccc(F)cc2)CC1 (stereo not drawn)	0.93
COc1ccc(/C=C2\Sc3ccc(C(=O)NCc4cccnc4)cc3N(C)C2=O)cc1OC	1.1
c1csc(-c2nnc(N3CCOCC3)c3ccccc23)c1	1.39
Cc1c(Nc2ccc(C=O)cc2)c(=O)n(-c2ccccc2)n1C	1.09
Clc1ccc(-c2n[nH]c3c2CCC3)cc1Cl	0.777
CCC(=O)NNc1ncnc2c1cnn2C	1.06

Compound	fold induction
CCOc1ccc(Oc2ccc(S(=O)(=O)N3CCOCC3)cc2N)cc1	1.12
CCc1nnc(NC(=O)CCC(=O)N2CCN(CCOc3ccc(C)cc3)CC2)s1	0.907
Cc1ccc(NC(=S)NNc2ccc([N+](=O)[O-])cc2S(=O)(=O)Nc2ccccc2C(=O)O)cc1C	1.09
COc1ccc(NC(=S)NNc2ccc([N+](=O)[O-])cc2S(=O)(=O)Nc2ccc(C)cc2C)cc1	1.25
O=C(O)CCc1nn2c3ccccc3nc2n(CCN2CCCCC2)c1=O	1.09
COc1cc2c(cc1NC(=O)C(C)OC(=O)/C=C/c1ccc(OC(F)F)cc1)oc1ccccc12 (stereo not drawn)	1.12
Cc1cc(/C=N/NC(=O)c2ccccc2F)c(C)n1-c1ccccc1	1.02
COc1ccc(/C=N/NC(=O)c2cc(C)n(-c3ccccc3)c2C)cc1OC	0.99
Cc1ccc(CCCOC(=O)C[N+]2(C)CCOCC2)cc1	1.14
Cc1c(S(=O)(=O)N2CCN(C(c3ccccc3)c3ccccc3)CC2)c(=O)n(C)c(=O)n1C	1.25
CN1/C(=C\C=C2/SC(=S)NC2=O)C(C)(C)c2ccccc21	1.04
CN1/C(=C\C=O)C(C)(C)c2ccccc21	1.07
CC(C)n1c(SCC(=O)c2ccc3c(c2)OCCO3)nc2c1c(=O)n(C)c(=O)n2C	1.06
O=[N+]([O-])c1ccc(/C=N/Nc2nc(NCc3ccccc3)nc(N3CCOCC3)n2)cc1	1.08
O=[N+]([O-])c1cccc(/C=N/Nc2nc(NCc3ccccc3)nc(N3CCOCC3)n2)c1	1.03
CCCCN1C(=O)C2C(c3ccc(OC)cc3O)NC(CC(C)C)(C(=O)O)C2C1=O (stereo not drawn)	0.99
CCCC(=O)NC(c1ccc2c(c1)OCO2)c1cc(Cl)c2cccnc2c1O (stereo not drawn)	1.12
CCCC(=O)NC(c1ccc(OC)c(OC)c1)c1cc(Cl)c2cccnc2c1O (stereo not drawn)	1.13
COc1ccc(C(NC(=O)c2cccnc2)c2cc(Cl)c3cccnc3c2O)cc1OC (stereo not drawn)	0.98
CCCC(=O)NC(c1ccc(OC)cc1)c1ccc2cccnc2c1O (stereo not drawn)	0.96
O=C(CS(=O)(=O)c1c[nH]c2ccccc12)N1CCCCCC1	1.02
CC(=NC1CC1)c1c(-c2ccccc2)[nH]n(-c2nc3ccccc3s2)c1=O	0.93
CCCc1cc(=O)n(-c2nc3ccccc3s2)[nH]1	1
Cc1ccc(S(=O)(=O)NCC(=O)OCc2ccccc2)cc1	0.97
COc1ccc(CN2C(=O)[C@H]3Cc4c([nH]c5ccccc45)C(C)(C)N3C2=O)cc1	0.81

Compound	fold induction
O=[N+]([O-])c1cc(Cl)c2cccnc2c1O	0.89
CC(C)C(=O)NC(c1ccccc1)c1cc([N+](=O)[O-])c2cccnc2c1O (stereo not drawn)	0.98
O=[N+]([O-])c1cc(Cl)c(O)c2ncccc12	1.15
CCC(=O)NC(/C=C/c1ccccc1)c1cc([N+](=O)[O-])c2cccnc2c1O (stereo not drawn)	1.36
O=C(NNC(=O)c1cccnc1)Nc1cccc(Cl)c1Cl	0.89
Cc1cnccc1CN(C)Cc1nc(Cc2ccccc2Cl)no1	0.85
CCC1(C(=O)O)NC(c2cccc(OC)c2O)C2C(=O)N(c3ccccc3)C(=O)C21 (stereo not drawn)	1.01
Cc1cc(C)n2nc(-c3sccc3-n3c(C)ccc3C)cc2n1	1.01
COc1ccc(CN2C3CCCC2CC(NC(=O)Nc2cccc(C)c2)C3)cc1 (stereo not drawn)	0.96
Cc1ccc(C(=O)c2c(C)oc3c2C(=O)C(=O)c2ccccc2-3)cc1	1.18
Cc1oc2c(c1C(=O)O)C(=O)c1ccccc1C2=O	1.01
C=CCn1c(C)cc(C(=O)COc2ncnc3sccc23)c1C	0.88
COc1ccccc1N(CN1C(=O)c2ccccc2C1=O)C(=O)c1cccc(C)c1	0.82
O=C(CCCn1nnc2ccccc2c1=O)N[C@H](C(=O)O)c1ccccc1	1.02
O=C(O)c1cccc(NC(=S)N/N=C/c2cccnc2)c1	0.98
O=C(O)c1cccc(NC(=S)N/N=C/c2cccc(O)c2)c1	1.03
COc1c(Cl)cc(Cl)cc1C(=O)n1nc(C)cc1C	0.88
CCOC(=O)c1ccc(NNC(=O)CC)c([N+](=O)[O-])c1	1.03
CNc1nc2c(c(=O)[nH]c(=O)n2C)n1CCOC	1.02
O=C1NC(=O)/C(=C/c2ccc(N3CCOCC3)o2)N1	1.01
O=C1NC(=O)/C(=C\c2ccc(N3CCOCC3)o2)N1	0.97
COc1ccccc1C(CC(=O)N1CCCC1)c1ccc2c(c1)OCO2 (stereo not drawn)	0.99
NNC(=O)CCc1c[nH]c2ccccc12	0.93
